# Assay outcomes (PubChem BioAssay)
# This is a sample that favours compounds with a hit; in the whole collection about 1.1% have one here.
# FadD28 FP inh: M. tuberculosis FadD28 bisubstrate binding inhibition; FadD28 bisubstrate probe binding, fluorescence polarization; inhibition, % at 12.5 µM; 360,000 tested, 0.22% active; AID 588549; in the data active = inhibition above about 8.5%, passing the limit was not always enough
# PrP 5UTR inh: inhibition of PrP 5' UTR reporter expression. cell-based PrP 5' UTR mRNA reporter, plate reader. 340,000 tested, 0.35% active. inhibition, % (test concentration not listed); in the data active = inhibition above about 52%
# Yp Topo-I inh: Y. pestis Topo-I inhibition via cleavage products; AID 504884; Y. pestis Topo-I cleavage product accumulation, plate reader; 360,000 tested, 0.064% active; activity, % at 10 µM; in the data active = activity above about 50%, passing the limit was not always enough
# Mtb BioA inh: inhibitors of Mycobacterium tuberculosis BioA enzyme. inhibition, % at 9.99 µM. 360,000 tested, 0.096% active. AID 602481. purified M. tuberculosis BioA enzyme, plate reader; in the data active = inhibition above about 40%
# PfHsp40 yeast: compounds rescuing yeast from Plasmodium falciparum HSP40 toxicity | 340,000 tested, 0.68% active | growth rescue, % at 12.5 µM | AID 504582 | S. cerevisiae expressing PfHsp40, growth rescue, ATP luminescence; in the data active = growth rescue above about 28%, passing the limit was not always enough;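 note: yeast W303a lacking pdr1 and pdr3 grown in galactose medium; growth measured after three days at 30 °C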
# A number is an active result; . = inactive; / = no result shown.
SMILES,FadD28 FP inh,PrP 5UTR inh,Yp Topo-I inh,Mtb BioA inh,PfHsp40 yeast
O=C(c1ccc(NS(=O)(=O)c2ccc(F)cc2)cc1)N1CCN(c2ccccc2O)CC1,.,.,.,.,.
O=C(Nc1cccnc1)c1ccccc1Oc1ccccc1,.,.,.,.,.
C/C=C/c1ccc([C@@H]2[C@@H](CO)N(c3ncc(CC)s3)[C@H]2C#N)cc1,/,/,/,.,/
Cc1cc(C(=O)N/N=C/c2cc(Br)cc([N+](=O)[O-])c2O)c2ccccc2n1,.,.,.,/,184
COc1ccc(-n2c(-c3ccccc3)cc3c2CCCC3=O)cc1,.,.,.,.,134
CCc1ccccc1NC(=O)CN(C)C(=O)CSc1nnc(Nc2cccc(C)c2C)s1,29,.,.,.,.
CN(C(=O)c1ccc(NC(=O)Cc2ccc(NC(=O)C3CCN(C(=O)C4CCCC4)CC3)cc2)cc1)C1CC1,.,.,.,.,36.4
Cc1cc(C)c(NC(=O)CSc2ccc(-c3ccccn3)nn2)c(C)c1,.,.,.,.,.
C[C@H]1CN([C@@H](C)CO)C(=O)c2c(c3ccccc3n2C)-c2ccccc2CO[C@@H]1CN(C)S(=O)(=O)c1ccccc1F,/,/,/,.,/
C=CCn1c(SCC(=O)c2ccc(OC)cc2)nnc1-c1cc2cccc(OC)c2o1,.,.,67,.,.
COc1cccc(NC=C2C(=O)OC3(CCCCC3)OC2=O)c1,.,.,.,.,314
CCNC(=O)[C@H]1[C@H](CO)[C@H]2Cn3c(ccc(-c4ccccc4OC)c3=O)[C@H]2N1CC,/,/,/,.,/
O=C(O)c1ccc(NS(=O)(=O)c2ccc3c(c2)C2C=CCC2C(c2ccccc2F)N3)cc1 (configuration not stated),43,.,.,/,.
C[C@@H]1CN([C@@H](C)CO)C(=O)Cc2cc(N(C)C)ccc2O[C@H]1CN(C)Cc1ccc2c(c1)OCO2,/,/,/,.,/
CCOC(=O)c1ccc(NC(=S)N(CCN(C)C)Cc2cccs2)cc1,10.2,.,.,/,.
Cc1noc(C)c1S(=O)(=O)N(C)C[C@@H]1Oc2ccc(NS(=O)(=O)c3ccc(Cl)cc3)cc2CC(=O)N([C@H](C)CO)C[C@@H]1C,/,/,/,.,/
Cc1cc(C(=O)N/N=C/c2cc([N+](=O)[O-])ccc2O)c2ccccc2n1,.,.,.,/,.
C[C@H]1CN([C@@H](C)CO)S(=O)(=O)c2ccc(C#Cc3ccncc3)cc2O[C@@H]1CN(C)C(=O)C1CCC1,/,/,/,.,/
CC(C)NC(=O)N[C@@H]1C=C[C@H](CC(=O)NC2Cc3ccccc3C2)O[C@@H]1CO,/,/,/,.,/
COC(=O)C[C@@H]1C=C[C@@H](NS(=O)(=O)c2ccc(OC)cc2)[C@H](CO)O1,/,/,/,.,/
CN1CCN(C(=O)C[C@H]2CC[C@@H]3[C@H](COc4ccc(NC(=O)C5CC5)cc4C(=O)N3C)O2)CC1,/,/,/,.,/
CCOc1ccc(C(Nc2cccnc2)c2cc(Cl)c3cccnc3c2O)cc1 (configuration not stated),.,.,.,/,91.5
C/C(=N\NC(=O)c1ccccc1O)c1c(O)n(C2CCCCC2)c(=O)[nH]c1=O,11.6,.,.,.,79.3
O=C(C[C@@H]1CC[C@H]2[C@@H](COC[C@@H](O)CN2CCC(F)(F)F)O1)NCC1CC1,/,/,/,.,/
COCCN1C=C2C(=O)C(C)(OC(=O)CCC(=O)OC)C(=O)C(Br)=C2C=C1c1ccc(OC)cc1 (configuration not stated),.,.,.,.,.
SMILES,FadD28 FP inh,PrP 5UTR inh,Yp Topo-I inh,Mtb BioA inh,PfHsp40 yeast
CCOC(=O)c1c(C)[nH]c(C(=O)N/N=C\c2ccccc2O)c1C,.,.,.,.,37
CC(C)NC(=O)N1[C@H](CO)[C@H]2c3ccccc3N(C(=O)Nc3ccc(F)cc3)C[C@H]21,/,/,/,.,/
O=C(O)c1nn(CCOc2cccc(Cl)c2)c(=O)c2ccccc12,.,.,.,/,.
COc1ccc(S(=O)(=O)/N=C2/NC(=O)/C(=C/c3ccco3)S2)cc1,20,.,.,/,.
O=C(Cc1ccsc1)NNC(=O)c1ccccc1O,.,.,.,.,171
COc1ccc(CSCCNC(=S)Nc2ccccc2)cc1Cl,.,.,.,/,45
Cc1cccc(NC(=O)CN2C(=O)N/C(=C\c3cccn3-c3cccc(C(=O)O)c3)C2=O)c1,18,.,.,/,/
COc1ccc(C(=O)CCC(=O)NCCc2ccccc2F)cc1,.,.,.,.,.
CCc1cccc2c(C(=O)Cn3nnc(-c4ccc(OC)c(OC)c4)n3)c[nH]c12,73,.,.,.,.
O=C(O)CCS(=O)(=O)c1cc(Br)cc2c1N(C(=O)C1CC1)CC2,.,.,.,/,.
C[C@H]1CN([C@@H](C)CO)S(=O)(=O)c2ccc(-c3ccc(C#N)cc3)cc2O[C@H]1CN(C)C(=O)Nc1cc(F)ccc1F,/,/,/,.,/
Nn1c(SCCOc2ccc(Cl)cc2)nnc1-c1cccnc1,.,.,.,/,.
CC1(C(=O)NCc2ccco2)Cc2c(-c3cccc(C(N)=O)c3)ccnc2O1 (configuration not stated),.,/,.,.,/
CN(C(=O)c1cccc(COc2ccc(Cl)cc2Cl)c1)c1ccccc1,.,.,51,.,.
O=C(CNC(=O)c1cccc(Cl)c1)Nc1ccc(Br)cc1C(=O)c1ccccc1,.,.,.,/,36
Cc1ccc(NC(=O)CNc2ccccc2N2CCCC2=O)cc1S(=O)(=O)N1CCCCC1,42,.,.,.,.
CN(C)c1ccc(C=C2SC(=S)NC2=O)cc1,/,.,.,.,.
O=C(N/N=C/c1ccc([N+](=O)[O-])s1)c1ccccc1,.,.,.,.,150
COCCNC(=O)C[C@@H]1C[C@@H]2c3cc(NC(=O)COC)ccc3O[C@@H]2[C@H](CO)O1,/,/,/,.,/
C=C(C)COc1ccc(-c2[nH]ncc2-c2ccc(OC)cc2)c(O)c1,.,.,.,/,92
CN(C)c1ccc(/C=C2\C(=O)NC(=O)N(Cc3ccc(F)cc3)C2=O)cc1,.,.,.,.,.
COc1ccc(-c2sc3ccc(OC)cc3c2C#Cc2cncn2C)cc1,.,.,.,.,.
CC(=NCCO)c1c(O)n(C2CCCCC2)c(=O)[nH]c1=O,.,.,.,.,.
Cc1c(-c2cc(Br)ccc2O)nc2cc3c(cc2c1C)OCO3,29,.,.,.,.
O=C(Cc1ccccc1)CC(CC(=O)c1ccccc1)c1ccccc1 (configuration not stated),.,/,56,.,/
COc1ccc(NC(=O)N(C)C[C@@H]2OCCCC[C@@H](C)Oc3ccc(NC(=O)Nc4cccc5ccccc45)cc3C(=O)N([C@@H](C)CO)C[C@H]2C)cc1,/,/,/,.,/
CCN(CC)c1ccc(C(=O)O)cc1,.,.,.,/,.
C=CCC1(O)C(=O)Nc2ccccc21 (configuration not stated),.,.,.,.,55
Nc1ccc(C(=O)Nc2ccc3c(O)cc(S(=O)(=O)O)cc3c2)cc1,15,.,.,.,.
O=C(C[C@H]1C=C[C@H](NC(=O)C2CC2)[C@H](CO)O1)NCCCN1CCOCC1,/,/,/,.,/
